Only some compounds are listed: those with a hit (about 1.6% of all), similar ones and a draw of the others.
eIF4H FP inh: inhibitors of RNA binding by human eIF4H. Q15056. eIF4H fluorescence polarization binding assay. inhibition, % at 35 µM. 290,000 compounds, 0.94% hits;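 further: calls also rest on retests at 20 µM and on dose response follow-up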
MLLE-PAM2 inh: inhibitors of microRNA-mediated deadenylation, human PABP1 MLLE binding; P11940; GST-MLLE / FITC-PAM2 fluorescence polarization; inhibition, % at 20 µM; 360,000 compounds, 0.36% hits; in the data active means inhibition above about 35%, passing the limit was not always enough;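 further: plate controls were DMSO wells with GST-MLLE for no effect and wells lacking GST-MLLE protein for full effect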
PABP polyA inh: blocks human PABP binding to poly(A) RNA. P11940. fluorescence polarization. calls only at 35 µM. 290,000 compounds, 1% hits;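 further: calls also rest on retests at 20 µM and on dose response follow-up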
eIF4E 4G PPI: eIF4E/eIF4G interaction inhibition in translation initiation. P63073+Q04637. TR-FRET eIF4E-eIF4GI(517-606) binding, 2 h. inhibition, % at 21.7 µM. 220,000 compounds, 0.37% hits. AID 782;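 active means inhibition above about 30%, limit read from the data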;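 further: 0% = full FRET control wells and 100% = background wells lacking eIF4GI fragment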
PERK inh: inhibitors of human PERK kinase; CHO PERK-DD fusion, SEAP luminescence translation reporter; inhibition, % at 5.6 µM; 220,000 compounds, 0.17% hits; AID 1416;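 active means inhibition above the mean inhibition of all tested compounds plus 3 SD, set separately per screening campaign, cut at about 2.9% in these data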;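 further: PERK kinase domain activated by AP20187 dimerizer at 100 nM; 0% = DMSO with dimerizer and 100% = rapamycin at 8.4 µM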
Starred values were filed as active, the others as inactive; i = inactive; ? = inconclusive; . = not tested or not shown; + = active, no number; ! = not confirmed by another sample. Unless noted, how the calls were made is not given here.

SMILES | eIF4H FP inh | MLLE-PAM2 inh | PABP polyA inh | eIF4E 4G PPI | PERK inh
CC(C)[N+](C)(C)CC(O)CN(c1ccccc1)c1ccccc1 (centres undefined) | -3.9 | -128.4 | + | 8.9 | 0.4
Oc1ccc(CN2CCCCC2)c2cccnc12 | 85.2* | 15.6 | i | -2.6 | -1.2
Cc1ccc(C(=O)N/C(=C\c2ccc(-c3ccccc3[N+](=O)[O-])o2)C(=O)NCCCN2CCOCC2)cc1 | 97.9* | 23.5 | + | . | .
Cc1nc(N)sc1-c1csc(N(C)c2ccc(O)cc2)n1 | 92.5* | -9.3 | + | 10.9 | 0.7
NC(=S)N=Nc1c(O)[nH]c2ccc(F)cc12 | 8.9 | 47.9* | i | 0.1 | 0.1
O=c1c(-n2cncn2)c[nH]n1-c1cccc(Cl)n1 | -6.2 | -0.6 | i | 3.8 | 1.2
O=C(CN1CCCc2ccccc21)Nc1cc(S(=O)(=O)N2CCCC2)ccc1Cl | . | 0.4 | . | . | .
Cc1cc(-c2n[nH]c(=S)n2-c2ccccc2C)cs1 | + | -6.1 | i | 0.3 | 1.2
O=C(Nc1ccccc1Cl)C(Cl)C(=O)c1ccccc1 (centres undefined) | 8.0* | 22.9 | i | 0.0 | 0.0
N=c1c(S(=O)(=O)c2ccccc2)cc2c(=O)n3ccccc3nc2n1Cc1ccco1 | 94.8* | -13.2 | + | . | 0.1
COc1ccc(CCn2c(=O)[nH]c3cc(C(=O)NCCc4ccccc4)ccc3c2=O)cc1OC | 2.5 | . | i | -15.9 | 3.0*
Cc1ccc(S(=O)(=O)N2CCOCC2)cc1NC(=O)Cn1c(=O)ccn(Cc2ccccc2)c1=O | . | -63.5 | . | . | .
CS(=O)(=O)Nc1cc2c3c(c1)CCC(=O)N3CCC2 | 2.0 | -2.8 | i | . | .
C=CCC1(CC=C)CCCN1Cc1nc(COc2ccccc2)no1 | 59.3* | -30.6 | i | -4.9 | -0.6
O=C(NCCNC(=O)c1ccc(Br)o1)c1cccnc1 | -6.7 | 6.4 | i | . | .
CC(=O)c1ccc(S(=O)(=O)NCCOc2ccccc2)cc1 | . | 4.1 | . | . | .
O=c1/c(=C/c2ccco2)sc2n1CN(c1cccc(Br)c1)CN=2 | 51.2* | -82.7 | + | -16.4 | 0.7
CCCCC1NC(C(=O)O)CS1 (centres undefined) | -2.2 | 38.1* | i | -8.0 | 1.1
O=C(CCOc1ccccc1)Nc1ccnn1C1CCN(C(=O)CCC(F)(F)F)CC1 | . | 5.5 | . | . | .
COc1ccc(OC)c(NC(=O)CSc2nnc3ccc(-c4ccccn4)nn23)c1 | . | -6.5 | . | . | .
CNc1cccc2c1C(=O)c1ccccc1C2=O | 78.3* | 41.1* | + | -1.5 | 0.1
O=C(N=Nc1c(O)[nH]c2ccccc12)c1ccc2c(c1)OCO2 | 8.5* | -1.7 | + | -1.4 | 1.5
NS(=O)(=O)c1ccc(CCNC(=O)CCCNC(=O)c2ccc(Cl)cc2)cc1 | -2.3 | -10.6 | i | . | .
N=c1c(S(=O)(=O)c2ccc(Br)cc2)cc2c(=O)n3ccccc3nc2n1Cc1ccco1 | 96.5* | -30.6 | + | . | .
Nn1c(SCC(=O)Nc2ccc3c(c2)OCO3)nnc1-c1ccccc1 | 3.3 | -12.9 | i | 3.7 | -0.2
SMILES | eIF4H FP inh | MLLE-PAM2 inh | PABP polyA inh | eIF4E 4G PPI | PERK inh
N#CC1=C(N)C(C#N)(C#N)[C@H](c2cccnc2)[C@H]2CN(C(=O)OCc3ccccc3)CC=C12 | 30.7 | 26.2 | i | 4.6 | -0.8
O=C(CN1C(=O)S/C(=C/c2ccncc2)C1=O)N1CCOCC1 | 0.0 | 48.8* | i | 1.3 | 0.9
Cc1ccc(NC(=S)NCCN(C2CCCCC2)C2CCCC2)cc1C | + | 2.1 | + | -1.7 | -1.3
O=C(/C=C/c1ccco1)c1cccnc1 | 56.3* | 2.2 | + | . | .
c1cnc(N2CCN(Cc3ccc4c(c3)OCO4)CC2)nc1 | 50.9*! | 1.9 | +! | 8.0 | 0.8
CC(C)(C)c1ccc(CC(=O)N2CCC2(C)C(=O)Nc2cccc3c2CCCC3)cc1 (centres undefined) | . | -3.1 | . | . | .
COc1ccccc1C(=O)NCC(=O)OCC(=O)Nc1ccc2[nH]c(=O)[nH]c2c1 | . | 6.3 | . | . | .
COc1ccc(CCNC(=O)CSc2ccc(-c3ccco3)nn2)cc1OC | 4.4 | 8.7 | i | 1.5 | -0.4
COc1ccc(OC)c(N=c2oc3c(OC)cccc3cc2C(=O)NCc2ccco2)c1 | 118.2* | 14.8 | i | . | .
COc1ccc(N2CCN(Cc3cc(=O)c(OCC(=O)NC4CCCC4)co3)CC2)cc1 | . | 5.5 | . | . | .
CC(C)c1nnc(NC(=O)CS(=O)(=O)Cc2ccccc2)s1 | -2.3 | 41.1* | i | -0.2 | -0.5
CCCNC(=O)C1(C)CCCN(Cc2c3ccccc3nn2C)C1 (centres undefined) | . | 4.5 | . | . | .
COc1ccc(N/C=C2/Sc3ccccc3NC2=O)cc1 | 1.6 | 28.4 | i | -1.0 | -0.4
CCOc1ccc(N)c(SSc2cc(OCC)ccc2N)c1 | 1.6 | 17.9 | i | . | .
O=C(c1ccco1)N1CCN(C2CN(Cc3cn(Cc4ccccc4C(F)(F)F)nn3)S(=O)(=O)C2)CC1 (centres undefined) | . | -2.0 | . | . | .
CSc1ncccc1C(=O)OC(C)C(=O)Nc1cccc(S(=O)(=O)N2CCOCC2)c1 (centres undefined) | . | -1.6 | . | . | .
CCOC(=O)c1sc(NC(=O)C2CC2)nc1C | -11.3 | -6.4 | i | -0.7 | 0.6
Cc1cc(Br)ccc1NC(=O)CN(C)C(=O)C1CSC2(C)CCC(=O)N12 (centres undefined) | . | -3.4 | . | . | .
CC(CN1C(C)CCCC1C)OC(=O)c1ccccc1F (centres undefined) | -11.6 | 1.1 | i | . | .
CCN1C(=O)/C(=C/c2ccc(OC)c(OC)c2)N=C1SCC(=O)NCc1ccco1 | 12.5 | 37.8* | i | 0.7 | 0.4
COc1ccc(NC(=S)NCc2ccc(S(N)(=O)=O)cc2)c(OC)c1 | + | -3.8 | i | -3.0 | 0.1
COc1cc(C#N)ccc1OCC(=O)NCc1cccs1 | 1.9* | 9.1 | i | -1.1 | 1.1
O=C(Nc1ccc(S(=O)(=O)Nc2nccs2)cc1)c1cc(-c2ccccc2)nc2ccccc12 | 9.7 | 7.8 | i | 3.6 | 0.4
NC(=O)NC(=O)CC1S/C(=N/N=C2\CSC(=O)N2)NC1=O (centres undefined) | 11.8 | 43.3* | i | -14.8 | 0.3
CCN(CC)Cc1c(O)c(Cl)cc2c(C)c(C)c(=O)oc12 | -3.9 | 0.8 | i | -13.1 | -0.5
SMILES | eIF4H FP inh | MLLE-PAM2 inh | PABP polyA inh | eIF4E 4G PPI | PERK inh
Cc1cc2ncn(-c3ncccc3[N+](=O)[O-])c2cc1C | -10.4 | 60.6* | i | . | .
O=C(Nc1ccc(C(F)(F)F)cc1)C1=NN(C2CCS(=O)(=O)C2)C(=O)CC1 (centres undefined) | . | 2.8 | . | . | .
CC1CCC(C(C)C)C(OC(=O)COC(=O)c2cccn2C)C1 (centres undefined) | -2.9 | -1.5 | i | 10.8 | 1.2
COC(=O)c1sc(C(=O)OC)c(C(=O)OC)c1C(=O)OC | -4.7 | -7.3 | i | -5.1 | 0.8
c1ccc(SCCc2ccncc2)cc1 | 23.9 | 15.7 | i | 1.8 | 0.2
Cn1c(=O)c2[nH]c(COc3ccccc3)nc2n(C)c1=O | . | 63.0* | . | . | .
CC(C)(C)OC(=O)N1CCC2(CC1)C(C#N)=C(N)OC1=C2C(=O)CCC1 | 2.0 | -7.0 | i | 1.6 | 0.1
O=C(O[C@@H]1Cc2c(O)cc(O)cc2O[C@@H]1c1cc(O)c(O)c(O)c1)c1cc(O)c(O)c(O)c1 | 80.1* | . | + | 9.4 | 0.3
